From ChEMBL document CHEMBL3433997, “St. Jude Leishmania screening dataset” (2016)

How the values were obtained:
Type in all cases: functional
[1] = molecular target: Solute carrier family 2, facilitated glucose transporter member 1 (Homo sapiens) (UniProt P11166); assay: ST_JUDE_LEISH: Cytotoxicity at 2uM final concentration against transgenic Leishmania Mexicana promastigotes LmGLUT1 that are glucose transport deficient and complemented with the human glucose transporter GLUT1. Activity is measured by DNA content using SYBR green in vitro
[2] = molecular target: Hexose transporter 1 (Plasmodium falciparum) (UniProt O97467); assay: ST_JUDE_LEISH: Cytotoxicity at 2uM final concentration against transgenic Leishmania Mexicana promastigotes LmPfHT that are glucose transport deficient and complemented with the Plasmodium falciparum hexose transporter. Activity is measured by DNA content using SYBR green in vitro
[3] = molecular target: Glucose transporter (Leishmania mexicana) (UniProt O61059); assay: ST_JUDE_LEISH: Cytotoxicity at 2uM final concentration against transgenic Leishmania Mexicana promastigotes LmGT2 that are glucose transport deficient and complemented with the L. Mexicana glucose transporter 2. Activity is measured by DNA content using SYBR green in vitro

Chain of Solute carrier family 2, facilitated glucose transporter member 1 (Homo sapiens) (P11166 whole entry): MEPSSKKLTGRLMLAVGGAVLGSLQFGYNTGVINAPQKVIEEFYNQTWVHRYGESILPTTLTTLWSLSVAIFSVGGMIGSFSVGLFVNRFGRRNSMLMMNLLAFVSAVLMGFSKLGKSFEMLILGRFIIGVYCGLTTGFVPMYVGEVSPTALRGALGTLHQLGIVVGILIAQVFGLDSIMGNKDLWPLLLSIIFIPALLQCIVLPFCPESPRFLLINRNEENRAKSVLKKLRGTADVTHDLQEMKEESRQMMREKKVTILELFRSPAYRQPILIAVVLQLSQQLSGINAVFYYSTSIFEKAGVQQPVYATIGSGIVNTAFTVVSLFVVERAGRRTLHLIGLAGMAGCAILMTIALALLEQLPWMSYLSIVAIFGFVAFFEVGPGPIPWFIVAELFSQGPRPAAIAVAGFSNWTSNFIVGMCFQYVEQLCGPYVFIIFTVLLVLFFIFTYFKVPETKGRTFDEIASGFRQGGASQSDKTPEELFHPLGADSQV

| SMILES | inhibition [1] | inhibition [2] | inhibition [3] |
| --- | --- | --- | --- |
| CCOC(=O)NC1=NC(C)(C)N(OCCCOc2cc(Cl)c(Cl)cc2Cl)C(NC(=O)OCC)=N1 | 2.08% | 0.27% | 1.36% |
| CC(C)COc1ccc(Cl)cc1Cc1ccc(-c2nc3c(F)cccc3[nH]2)o1 | 0.36% | 0.7% | 2.89% |
| CCCc1ccc(C2CCN(CCCCNC(=O)c3ccc(NC(=O)c4ccc(Cl)cc4)cc3)CC2)cc1 | 0.56% | -1% | 0.1% |
| Cc1c(CNCCN2CCCCC2)c(C(=O)O)c(C)n1Cc1ccc(Cl)cc1 | -0.09% | 0.33% | 0.22% |
| CC=CCON1C(=N)NC(=N)NC1(C)C | 1.93% | 1.47% | 1.8% |
| O=C(NCCc1ccc(Cl)c(Cl)c1)C1CCCN(C(=O)c2ccc(O)c(-c3ccc(Cl)c(Cl)c3)c2)C1 (centres undefined) | 1.33% | 2.53% | 4.3% |
| NC(=O)C1CCN(Cc2ccc(-c3ccc(-c4nc5cc(F)ccc5[nH]4)cc3)cc2)CC1 | 12.7% | 12.7% | 10.8% |
| COc1cccc(-n2ncc3c(N/N=C/c4ccc(CN(C)CCN(C)C)cc4)ncnc32)c1 | 10.7% | 10.3% | 7.16% |
| Cc1ccc(NC(=O)c2ccc(CN3CCCN(CCC(C)C)CC3)cc2)cc1F | 7.11% | 7.04% | 9.05% |
| Nc1nccc2ccc(-c3ccc4nccn4c3)cc12 | 3.49% | 3.17% | 4.92% |
| Cc1cc(C2CCN(CCCCNC(=O)c3ccc(NC(=O)c4ccc(Cl)cc4)cc3)CC2)c(C)cc1OCc1cccnc1 | 0.04% | -0.98% | -0.82% |
| Cc1cc(C(=O)NCc2ccc(-c3c(C)noc3C)cc2)n(-c2ccc(Cl)cc2)n1 | 8.7% | 7.89% | 2.6% |
| CCCCCC1c2[nH]c3ccccc3c2CCN1C(=O)OCc1ccccc1 (centres undefined) | 7.38% | 6.98% | 7.22% |
| Cc1cccc2nc(-c3cccc(-c4cccc(NC(=O)Nc5ccc(Cl)c(Cl)c5)c4)c3)[nH]c12 | -0.37% | -0.17% | -0.99% |
| COc1ccc2ncc(F)c(CCN3CCC(NCc4cc(Br)c5c(c4)OCCO5)CC3)c2n1 | 18.9% | 31.4% | 14.3% |
| Cc1ccc2c(c1)NCC21CCN(C[C@@H](O)C2CCN(c3cc(C#N)ccn3)CC2)CC1C (some centres undefined) | -1.68% | 0% | -3.72% |
| CC1(C)N=C(N)N=C(N)N1OCCc1ccc2ccccc2c1 | 1.63% | 1.47% | 3.22% |
| CC(C)(C(=O)Nc1ccc(C2CCC(NCC3CC3)CC2)c(Cl)c1)c1cccc(OC(F)F)c1 (centres undefined) | 9.94% | 8.75% | 9.65% |
| O=C(Nc1ccccc1)Nc1ccc(-n2ccc(C(F)(F)F)n2)cc1 | 2.55% | 2.63% | -0.06% |

| SMILES | inhibition [1] | inhibition [2] | inhibition [3] |
| --- | --- | --- | --- |
| CC(C)CNCc1ccc(-c2ccc(CN(C(=O)NCCc3ccccc3)C3CCN(Cc4ccccc4)CC3)cc2)cc1 | 71.6% | 53.7% | 47.2% |
| Cc1cc(N/N=C/c2cccc([N+](=O)[O-])c2)c2ccccc2n1 | 1.39% | 1.27% | 4.98% |
| CS(=O)(=O)NCCCNCc1ccc(-c2ccc(-c3nc4cc(F)ccc4[nH]3)s2)cc1 | -2.43% | -1.55% | -2.09% |
| CNc1nc(N/N=C/c2cc([N+](=O)[O-])c(Cl)cc2Cl)nc(Nc2cccc(C(F)(F)F)c2)n1 | 4.8% | 2.41% | 0.84% |
| N#Cc1cccc(C(=O)Nc2cccc(-c3cccc(CN4CCNCC4)c3)c2)c1 | 4.13% | 6.34% | 3.25% |
| CC(=O)Nc1ccc(C(=O)Nc2cccc(-c3cccc(-c4nc5cc(F)ccc5[nH]4)c3)c2)cn1 | 7.97% | 10.8% | 3.74% |
| Cc1ccc(NS(=O)(=O)c2ccc(C(C)N3CCC(N4CCCCC4)CC3)cc2)cc1C (centres undefined) | -2.42% | -0.86% | 0.73% |
| CCc1c(CCNCCCCCCNC(C)Cc2ccc3c(c2CC)OCO3)ccc(OC)c1OC (centres undefined) | 4.49% | 3.47% | 1.99% |
| COc1ccc2[nH]c(C)cc(=NN=Cc3cc(OC)c(OC)cc3OC)c2c1 | 5.42% | 5.13% | 6.18% |
| O=C(Cc1cccc2ccccc12)N1CCc2cc3nccc(N4CCN5CCC[C@H]5C4)c3cc21 | 8.63% | 7.78% | 10% |
| O=C(NC1CCC1)C1CCN(C(c2ccc(Cl)cc2)c2ccc(Cl)cc2)CC1 | -0.62% | 1.93% | -0.82% |
| Cc1cc(NC(=O)c2cccs2)ccc1OC1CCN(Cc2ccc(F)cc2)CC1 | 1.65% | 2.76% | 5.08% |
| COc1ccc2nccc([C@@H](O)CN3CCC(NC(=O)c4cc5c(Cl)cc(Cl)cc5[nH]4)CC3)c2c1 | 5.68% | 7.48% | 0.08% |
| N#CCc1ccc(Nc2nccc(Nc3ccc(Oc4ccccc4)cc3)n2)cc1 | 13.8% | 6.97% | 1.09% |
| CC(C)(C)Oc1ccc(NC(=O)c2ccccc2O)cc1 | 6.73% | 5.36% | 4.28% |
| O=C(NC1CCN(CCC(NC(=O)c2ccccc2)c2ccc(Cl)c(Cl)c2)CC1)c1ccc(Cl)cc1 (centres undefined) | 3.39% | 2.33% | 1.88% |
| c1ccc(Oc2ccc(Nc3nc(NCCc4c[nH]cn4)nc(NC4CCCC4)n3)cc2)cc1 | 5.3% | 5.86% | 6.19% |
| CN(C)c1ccc(-c2csc(C(=O)NCC3CCN(CCC(C)(C)C)C3)c2)cc1 (centres undefined) | -0.84% | -0.06% | 0.06% |
| COc1cc(Cc2cnc(N)nc2N)cc(OC(C)C)c1OC | -0.55% | 0.72% | -0.54% |
